# Rows were chosen to be rich in hits. Some 7.6% of all compounds tested hit in one or more screens of this group.
# ELG1 repair inh: ELG1-dependent DNA repair inhibition; HEK293T ELG1-luciferase reporter, luminescence, 16 h; DNA damage induced by 5-fluorouridine; Potency, µM (doses to about 46.1 µM), without a hit: at the highest dose activity change, negative = inhibition, most hits filed as inhibitors; 330,000 tested, 2.3% active; AID 504467; also: potency is read from the fitted curve at half-maximal effect; % is scaled to controls: 0 for no effect and ±100 for the full control effect; nearly all actives have a fitted effect of over 55% in size
#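 HEK293T cells expressing luciferase-tagged ELG1 (2,000/well) received 5-Fluorouridine plus compound or DMSO for 16 hr at 37 °C. Luciferase was read by ONE-Glo luminescence after 30 min at room temperature.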
# RORg inh: blocks mouse ROR gamma transcriptional activity. 310,000 tested, 5.4% active. Drosophila S2 Gal4-RORgamma UAS-luciferase reporter, 20 h. Potency, µM (top dose mostly 53.6 µM), without a hit: top-dose activity change, negative = inhibition, actives largely listed as inhibitors. P51450; also: potency is read from the fitted curve at half-maximal effect; % is scaled to controls: 0 for no effect and ±100 for the full control effect; nearly all actives have a fitted effect of over 60% in size
# Target sequence (P51450 whole entry, looked up, the tested form may be a part): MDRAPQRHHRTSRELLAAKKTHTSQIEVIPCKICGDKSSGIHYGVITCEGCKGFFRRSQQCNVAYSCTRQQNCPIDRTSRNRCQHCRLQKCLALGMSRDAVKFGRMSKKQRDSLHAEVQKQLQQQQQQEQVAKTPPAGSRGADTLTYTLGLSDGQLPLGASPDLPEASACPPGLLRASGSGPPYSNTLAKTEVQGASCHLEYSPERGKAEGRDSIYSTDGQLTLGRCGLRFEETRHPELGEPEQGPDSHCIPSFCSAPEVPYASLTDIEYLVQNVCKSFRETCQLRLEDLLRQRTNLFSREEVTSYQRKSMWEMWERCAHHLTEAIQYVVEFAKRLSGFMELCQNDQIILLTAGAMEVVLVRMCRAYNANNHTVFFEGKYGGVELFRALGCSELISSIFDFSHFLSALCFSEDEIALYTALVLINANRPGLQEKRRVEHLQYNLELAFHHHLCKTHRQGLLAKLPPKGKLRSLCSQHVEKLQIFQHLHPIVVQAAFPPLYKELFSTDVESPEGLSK
#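 Luciferase reporter read in Schneider cells carrying Gal4-RORγ (mouse) and UAS-Photinus luciferase; cells given compound 1 h before 700 uM copper sulfate induction, then incubated 20 h at ambient temperature.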
# BRCA1 expr up: activators of BRCA1 expression; MCF7-BRCA1-FFLuc reporter, luminescence, 48 h; response scale: scaled: vehicle 0%, 10 µM genistein 100%; Potency, µM (series often up to 46.1 µM), for inactives: at the highest dose activation, hits mostly activators; 380,000 tested, 1.1% active; AID 624202; also: potency is read from the fitted curve at half-maximal effect; nearly all actives have a fitted effect of over 80% in size
#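 MCF7 cells carrying a BRCA1-firefly luciferase reporter (2000 cells/well, phenol-red free MEM) were attached for 2 h at 37 °C, then given compounds for 48 h. Luminescence was read 15 min after luciferase reagent; activity normalized to genistein (10 microM) and DMSO.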
# p53 reactivator: re-activators of mutant p53. H1299 p53-A138V BP100-luciferase reporter, luminescence, 24 h. Potency, µM (series often up to 92.2 µM), without a hit: at the highest dose activity change, positive = activation, hits mostly activators. 320,000 tested, 0.063% active; also: potency is read from the fitted curve at half-maximal effect; % of control where 0% means no effect; nearly all actives have a fitted effect of over 45% in size
#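 p53-null H1299 cells stably carrying temperature-sensitive p53-A138V and a BP100-luciferase reporter were pinned with compounds (4-point, 1:5 series) and held 24 hrs at 37 deg C. Luminescence was read 10 min after detection reagent.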
# VP16 counter: Gal4-VP16 reporter inhibition counter-screen. Drosophila S2 Gal4-VP16 UAS-luciferase, luminescence, 20 h. Potency, µM (series often up to 53.6 µM), inactives show at the highest dose activity, negative = inhibition, actives largely listed as inhibitors. 310,000 tested, 3.5% active;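 also: Gal4-VP16 expression switched on by copper sulfate through the metallothionein promoter; potency is read from the fitted curve at half-maximal effect; % is scaled to controls: 0 for no effect and ±100 for the full control effect; nearly all actives have a fitted effect of over 50% in size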
# Giardia killer: Giardia lamblia killing. Giardia lamblia trophozoite viability. activity change, % at 7.66 µM, hits read low. 340,000 tested, 0.15% active; in the data active = activity change below about -80%; inconclusive = between about -30% and that limit;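 also: parasites exposed to compound for two days anaerobically before the ATP read; % is scaled to controls: 0 for no effect and ±100 for the full control effect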
#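 Killing of trophozoites was scored by loss of ATP luminescence after a 48 hrs anaerobic exposure to compounds at 37 deg C, using 100 cells per well.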
# Starred values were filed as active, the others as inactive; ? = inconclusive; . = no result given; [ ] = remark or other dose. Unless noted, calls follow the shape of the dose curve; as a rule, active = well fitted curve in the direction sought with a large enough effect; inconclusive = small, poorly fitted or top-dose-only effect, or another doubt; inactive = no such curve, though single readings can be large; an effect the other way counts as inactive or inconclusive.
SMILES,ELG1 repair inh,RORg inh,BRCA1 expr up,p53 reactivator,VP16 counter,Giardia killer
O=C(Cc1ccc([N+](=O)[O-])cc1)Nc1nccs1,?,0%,-1%,-2%,-27%,33
CC(=O)Cn1ncc(Br)c(Br)c1=O,?,11µM*,-51%,-12%,0%[10 µM],7
COc1ccc(-n2c(=S)[nH]c3cc(C(=O)NCCCN4CCOCC4)ccc3c2=O)cc1,17%,-42%,-1%,4%,-5%,-1
CC(=O)c1cc2c(=O)c3cc(C)ccc3oc2nc1C,?,21%,11µM*,26%,2%,-16
Cc1ccc(S(=O)(=O)Oc2ccc(N3C(=O)C4C5CCC(C5)C4C3=O)cc2)cc1 (configuration not stated),8.2µM*,5%,-5%,2%,?,-3
Cc1ccc(C(=O)NC(=S)NNS(=O)(=O)c2ccccc2)cc1,6%,3.2µM*,25%,0%,14µM*,-7
COc1cccc(NC(=O)c2oc3ccc(S(=O)(=O)N4CCOCC4)cc3c2C)c1,21µM*,?,-12%,3%,3%,-25
COc1ccc(CNc2nc(-c3ccc(N(C)C)cc3)nc3ccccc23)c(OC)c1,.,5µM*,.,.,5µM*,.
Cc1cc(SCC(=O)Nc2ccc(O)cc2)n2nc(C)c(-c3ccccc3)c2n1,?,-14%,-31%,-7%,11%,-7
COc1cc2cc(CN(Cc3cccnc3)C(=O)Nc3ccccc3)c(=O)[nH]c2cc1OC,7.3µM*,1%,-5%,-2%,4%,34
CC(=O)c1c(C)[nH]c(C(=O)CSc2ncnc3sc(-c4ccccc4)cc23)c1C,?,-24%,-47%,-1%,?,-13
COc1cc(C(=O)N/N=C(\C)c2ccccn2)cc(OC)c1OC,3%,7%,-77%,1%,-7%,-9
CCNC(=S)NNC(=O)c1csc(C(C)C)c1,?,41%,68%,?,-5%,3
Cc1cccc(Oc2nc(CN3CCOCC3)nc3sc4c(c23)CCCC4)c1,?,11µM*,-19%,-13%,?,-6
COc1ccccc1/C=C/CN1CCCC(CO)(CCc2ccccc2)C1 (configuration not stated),-28%,-9%,-9%,17%,-8%,-2
Cc1ccccc1N=C(NO)c1cccnc1,0%,7%,4%,6%,-3%,-26
Cc1ccc(-n2ncc3c(NNC(=O)c4cccs4)ncnc32)cc1,7%,1.3µM*,11%,-3%,10µM*,-15
c1ccc2c(c1)NC1(CCCC1)n1c-2nc2ccccc21,?,-22%,50%,?,-3%,-6
CCOC1=C2CN(S(=O)(=O)c3ccc(C)cc3)[C@@H](c3ccccc3)C[C@H]2[C@H]2C(=O)N(c3ccccc3)C(=O)[C@H]2C1,.,.,8%,.,.,.
O=C1OC(NC(=O)c2ccccc2)C(n2cc(CO)nn2)=C1Cl (configuration not stated),16%,?,3%,-1%,?,8
COc1ccc(Nc2nc(C(=O)N(CCO)Cc3ccccc3)cs2)cc1,?,16%,-24%,-3%,-5%,-4
CN1CCN(c2ccc(CNC(=O)C3(C)Cc4c(-c5ccc(C(N)=O)cc5)ccnc4O3)cc2)CC1 (configuration not stated),.,.,14%,.,.,.
S=C(NCc1ccccc1)Nc1ccc2ccccc2c1,?,4µM*,?,?,11µM*,0
O=C(N/N=C/c1c(F)c(F)c(F)c(F)c1F)c1cccc(S(=O)(=O)N2CCOCC2)c1,1%,-26%,-4%,1%,-4%,-4
CCN(CC)c1ccc(/C=N/NC(=O)c2ccco2)c(O)c1,?,0.79µM*,-16%,?,3.2µM*,11
SMILES,ELG1 repair inh,RORg inh,BRCA1 expr up,p53 reactivator,VP16 counter,Giardia killer
O=C(Cn1ncc(Cl)c(Cl)c1=O)NCC1CCCCC1,18µM*,?,-87%,-34%,?,-9
C/C(=N\NC(=O)CSCc1ccccc1Cl)c1cc(O)ccc1O,18µM*,5µM*,-16%,3%,11µM*,-8
CC(C)(C)Cc1nnc(NC(=O)CN2C(=O)c3ccccc3C2=O)s1,-16%,-7%,0%,3%,5%,-9
Cc1ccc(N(C(=O)CCl)C(C(=O)NC2CCCCC2)c2cccnc2)cc1C (configuration not stated),9.2µM*,11µM*,-82%,-23%,?,11
COCCN(Cc1ccccc1)C(=S)Nc1ccc(Cl)cc1,?,7.1µM*,-16%,0%,-2%[10 µM],-21
N#Cc1ccc(-c2nc3ccccc3c(=O)n2O)cc1,?,16µM*,-19%,-3%,?,-22
Cc1nnc(SCC(=O)NCC2CCCO2)n1Cc1ccccc1 (configuration not stated),3%,.,-12%,-3%,.,-27
CCCc1ccc(-c2cc(C(=O)NC3=NCCS3)c3ccccc3n2)cc1,?,1.8µM*,?,?,1.6µM*,?
CSc1ccc(C2c3[nH]c4ccccc4c3CCN2C(=O)c2cc(C)n(C)n2)cc1 (configuration not stated),?,12%,.,7%,3%,.
CCOc1ccc(Nc2nc(NCC(=O)O)nc(N)c2[N+](=O)[O-])cc1,21%,0%,0%,-1%,-4%,-5
CCCCCN=c1ccn(Cc2ccccc2)c2ccccc12,.,16µM*,.,.,-5%,.
CC(=O)Nc1ccccc1NC(=O)C/C(C)=N/NC(=O)c1cccnc1,18%,5%,-1%,4%,4%,-16
C=CCn1c(-c2cccc([N+](=O)[O-])c2)n[nH]c1=S,?,2.2µM*,-4%,7%,8.9µM*,-9
CCOc1ccc2c(c1)-c1c(ssc1=S)C(C)(C)N2C(=O)CSC1=NCCS1,-4%,3.2µM*,-47%,3%,7%,-22
CN=C1S/C(=C\c2ccc(O)c(OC)c2)C(=O)N1C,.,.,10µM*,.,.,-21
CCCCn1c(-c2ccc([N+](=O)[O-])cc2)n[nH]c1=S,6%,2.2µM*,-26%,-6%,8.9µM*,-21
O=C(Nc1cccc(NC(=O)c2ccccc2Cl)c1)c1ccco1,-6%,-10%,1%,3%,1%,8
O=C(NNC(=S)NCc1ccccc1)c1ccc2c(c1)OCO2,8%,-22%,-12%,13%,?,9
COCCn1cc(C(=S)N2CCCCC2)c2ccccc21,21%,16µM*,-6%,-4%,?,-12

# From PubChem
